Experimental data: PubChem BioAssay (NCI)
Several values for one entry are separate records, joined by “and”; a condition that tells them apart may be missing. Equal values may be shown once. About 79,000 compounds went through this panel and 15% of them were active in at least one assay; those are over-represented in the sample as a whole. Unmarked numbers belong to inactive results. Activity calls are given as the source filed them. No stated cut-off is given here; in the data, active means growth inhibition above about 70%; inactive means the rest.

Legend:
[1] = NCI Yeast Anticancer Drug Screen. Data for the rad50 strain (AID 155);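 further: 0% = growth of vehicle-only cultures of the same strain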; settings: S. cerevisiae rad50 strain growth inhibition, hits give high values; at 50.0 µM unless noted
Outline: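 Readout: growth inhibition relative to vehicle-treated cultures. Compound exposure was carried out in a genetically defined yeast strain deficient in DNA damage repair.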

[2] = NCI Yeast Anticancer Drug Screen. Data for the mec2-1 strain (AID 157); settings: S. cerevisiae mec2-1 strain, hits give high values; at 50.0 µM unless noted
Outline: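 Each compound was tested on mec2-1 yeast, a strain altered in DNA damage repair or cell cycle control. Growth inhibition is reported relative to vehicle.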

[3] = NCI Yeast Anticancer Drug Screen. Data for the sgs1 mgt1 strain (AID 161);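 further: 0% = growth of cultures given vehicle only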; settings: S. cerevisiae sgs1 mgt1 strain, hits give high values; at 50.0 µM unless noted
Outline: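 Test agents were incubated with a DNA-repair-mutant yeast strain. Growth was then read and compared against vehicle-treated controls.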

[4] = NCI Yeast Anticancer Drug Screen. Data for the cln2 rad14 strain (AID 165);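 further: 0% = growth equal to vehicle treated cultures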; settings: S. cerevisiae cln2 rad14 strain, hits give high values; at 50.0 µM unless noted
Outline: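 Test compounds were added to cln2 rad14 yeast cultures; inhibition of growth was then determined by comparison with vehicle treatment.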

[5] = NCI Yeast Anticancer Drug Screen. Data for the bub3 strain (AID 167); settings: S. cerevisiae bub3 mutant strain, hits give high values; at 50.0 µM unless noted
Outline: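 Readout: yeast growth inhibition, expressed relative to vehicle-only wells. The test organism is a mutant strain from a panel with lesions in DNA repair or checkpoint genes.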

[6] = NCI Yeast Anticancer Drug Screen. Data for the mlh1 rad18 strain (AID 175); settings: S. cerevisiae mlh1 rad18 strain growth inhibition, hits give high values; at 50.0 µM unless noted
Outline: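 Inhibition values reflect reduced growth of mutant yeast versus vehicle-treated controls following compound exposure; the mutations affect DNA damage repair.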

Cc1[nH]n(C(N)=S)c(=O)c1N=Nc1ccc([N+](=O)[O-])cc1Cl
growth inhibition [1]: 57.8% | growth inhibition [2]: 6% | growth inhibition [3]: 66.2% | growth inhibition [4]: -46.5% | growth inhibition [5]: 1.5% | growth inhibition [6]: 53.2%

O=c1c2ccccc2c(=O)n2n1-c1cccc(c1)CSSCc1cccc-2c1
growth inhibition [1]: -16.9% | growth inhibition [2]: 2.7% | growth inhibition [3]: -10.6% | growth inhibition [4]: -3.45% | growth inhibition [5]: 0.2% | growth inhibition [6]: -12.8%

Cc1ccc(S(=O)(=O)CBr)cc1
growth inhibition [1]: 5.35% | growth inhibition [2]: 14% | growth inhibition [3]: 6.9% | growth inhibition [4]: 3.3% | growth inhibition [5]: 4.6% | growth inhibition [6]: 5.2%

C=C(CC(O)(C(F)(F)F)C(F)(F)F)CC(O)(C(F)(F)F)C(F)(F)F
growth inhibition [1]: 64.8% | growth inhibition [2]: 94.5% (active) | growth inhibition [3]: 63.9% | growth inhibition [4]: 65.6% | growth inhibition [5]: 95% (active) | growth inhibition [6]: 95% (active)

O=C(O)C(C(=O)N(c1ccccc1)c1ccccc1)c1ccccc1 (stereo not given)
growth inhibition [1]: 9.8% | growth inhibition [2]: -1.05% | growth inhibition [3]: 21.5% | growth inhibition [4]: -51.9% | growth inhibition [5]: 18.7% | growth inhibition [6]: 9.75%

O=S(=O)(Nc1nccs1)c1ccc(NCc2c3ccccc3nc3cc(Cl)ccc23)cc1
growth inhibition [1]: 13.3% | growth inhibition [2]: 3.15% | growth inhibition [3]: 9.75% | growth inhibition [4]: -6.65% | growth inhibition [5]: -0.2% | growth inhibition [6]: 25.8%

NC(=S)Nc1nnc(-c2ccc(-c3nnc(NC(N)=S)o3)cc2)o1
growth inhibition [1]: 18.4% | growth inhibition [2]: 6.65% | growth inhibition [3]: -21.2% | growth inhibition [4]: 5.35% | growth inhibition [5]: 2.05% | growth inhibition [6]: -8.05%

C=C1CC(C2OCOC3COCOC32)OC1=O (stereo not given)
growth inhibition [1]: -44.1% | growth inhibition [2]: -12.9% | growth inhibition [3]: -14.8% | growth inhibition [4]: -22.6% | growth inhibition [5]: 17.2% | growth inhibition [6]: -2.1%

OCCN(CCO)c1ncnc2c1sc(=S)n2-c1ccccc1
growth inhibition [1]: -0.05% | growth inhibition [2]: -32.3% | growth inhibition [3]: 1.15% | growth inhibition [4]: 7.9% | growth inhibition [5]: -5.65% | growth inhibition [6]: 7.5%

CC/C(CC(=O)CCC(=O)Nc1ccc(C)c(C)c1)=N\NC(=O)c1cc2ccccc2cc1O
growth inhibition [1]: 45.2% | growth inhibition [2]: 22.9% | growth inhibition [3]: -13.4% | growth inhibition [4]: -5.2% | growth inhibition [5]: 44.6% | growth inhibition [6]: 34.4%

COc1cc2c(cc1OCc1ccccc1)C(Cc1cc(Br)sc1Br)=NCC2
growth inhibition [1]: 57.8% | growth inhibition [2]: 58.5% | growth inhibition [3]: 54% | growth inhibition [4]: 50.3% | growth inhibition [5]: 70.5% (active) | growth inhibition [6]: 43.4%

O=C1OC(/C=C/c2ccccc2)=NC/1=C\c1ccc2c(c1)OCO2
growth inhibition [1]: -4.95% | growth inhibition [2]: 18.9% | growth inhibition [3]: -16.4% | growth inhibition [4]: -21.1% | growth inhibition [5]: -1.85% | growth inhibition [6]: -19.8%

Cc1ccccc1Cc1nccc2c1[nH]c1ccccc12
growth inhibition [1]: -3% and -0.7% | growth inhibition [2]: -11.5% and -15.1% | growth inhibition [3]: -9.05% | growth inhibition [4]: -29.5% | growth inhibition [5]: -8.45% | growth inhibition [6]: -16.9% and 50.1%

CCCOc1cc2c(cc1C(C)c1ccc(OC)c(C)c1)OCO2 (stereo not given)
growth inhibition [1]: -3.55% | growth inhibition [2]: 3.45% | growth inhibition [3]: -6% | growth inhibition [4]: -87.7% | growth inhibition [5]: 4.55% | growth inhibition [6]: 4.15%

c1ccc2nc3c(cc2c1)c1c(c2ccccc23)CCCC1
growth inhibition [1]: 11.2% | growth inhibition [2]: -10.5% | growth inhibition [3]: 20.4% | growth inhibition [4]: -25.4% | growth inhibition [5]: -14.6% | growth inhibition [6]: 22.9%

CC(C)CC(C)COC(=O)c1c(Cl)c(Cl)c(Cl)c(Cl)c1C(=O)O (stereo not given)
growth inhibition [1]: 66.6% | growth inhibition [2]: 62.6% | growth inhibition [3]: 77.9% (active) | growth inhibition [4]: 63.4% | growth inhibition [5]: 72.8% (active) | growth inhibition [6]: 77.3% (active)

CN1CNC(=O)NC1
growth inhibition [1]: -37% and 10.6% | growth inhibition [2]: -25.8% and -10.5% | growth inhibition [3]: -12.3% and 9.8% | growth inhibition [4]: 4.05% and 8.2% | growth inhibition [5]: -23.1% and -11.1% | growth inhibition [6]: -16.1% and 23.9%

Cc1ccc(C=NC23CC4CC(CC(C4)C2)C3)cc1
growth inhibition [1]: -3.3% | growth inhibition [2]: -28.6% | growth inhibition [3]: -24.2% | growth inhibition [4]: -24.9% | growth inhibition [5]: -35.9% | growth inhibition [6]: -20.4%

Cc1c(OCCCOc2ccc3c(=O)cc(-c4ccccc4)oc3c2C)ccc2c(=O)cc(-c3ccccc3)oc12
growth inhibition [1]: -35.6% | growth inhibition [2]: -18.1% | growth inhibition [3]: -13.7% | growth inhibition [4]: 31.5% | growth inhibition [5]: -39.9% | growth inhibition [6]: -31.8%

CC1CCCN2C(=O)CN(c3ccccc3)CC(=O)N12 (stereo not given)
growth inhibition [1]: 13.6% | growth inhibition [2]: 2.45% | growth inhibition [3]: -4.7% | growth inhibition [4]: 14.9% | growth inhibition [5]: 5.35% | growth inhibition [6]: 1.95%
